Results taken from publication PMC12136788.
Substitutions are numbered along the chain they refer to. In all, about 24,000 sequences were measured (“enrichment r”: median about 0.99, highest 2% from about 3.7 on). For the sample, the highest values were picked, then their nearest neighbours and some sequences at random.

T1: UNK ZnF1-3 (human, UniProt Q9C0B0 31-174)
T1 sequence: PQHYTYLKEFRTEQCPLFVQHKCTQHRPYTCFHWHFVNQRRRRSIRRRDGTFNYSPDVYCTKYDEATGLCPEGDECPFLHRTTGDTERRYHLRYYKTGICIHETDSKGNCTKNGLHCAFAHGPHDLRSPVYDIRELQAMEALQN

B1: 18916218_18916338_822_CDS_ENSMUSG00000020160_ENSMUST00000068264|mouse|control|control (ssRNA)
RNA: GGGAGUUCUACAGUCCGACGAUCGUGCGGGUACUGAUGCGAGUGCAGAGGAGGCCCGUGGUUCAGGUGGUGGACCGGUUGCAUGGACCUGGCUGCAUGCGGGUCCCCAUACAUCGUGGAGGGGAUGCCUACUCCAUCCAUACCCAACAGAGGAUUGAGCAUCA
B2: chr11:2981123:2981124:-_ENSG00000205531_ENST00000380542|hu_mus|FALSE|FALSE (ssRNA)
RNA: GGGAGUUCUACAGUCCGACGAUCCUUGUACGUUUUCGUCAGGACAGGAUUGGUGAAGUAGUCGUUGGGUUCAAAGUGAAACUCUAGCACAAAAGACAUAGGUUGUCCAGGGUCUGAAAACUUCACUUUAAUAUCCUGCAGAUGCAACAGAGGAUUGAGCAUCA
B3: chr6:155153589:155153590:+_ENSG00000213079_ENST00000417268|hu_hu|motif|central (ssRNA)
RNA: GGGAGUUCUACAGUCCGACGAUCAGUAACAUUGUCUACGCUUUGUCUUCCAGGAGCUAAAAAAGGUCUUUCUGGUUGACGGAAAAUAUCUCCUGGAGGAAAAGGUCCACGGGGUGGUGGAUGAAGAGCUGAAUCAAGUACCGACAACAGAGGAUUGAGCAUCA
B4: chr1:161298228:161298229:+_ENSG00000143252_ENST00000367975|hu_hu|motif|central (ssRNA)
RNA: GGGAGUUCUACAGUCCGACGAUCCAUGGGAAGAGACCAACUGUAGAUAGUAAUGUGGGGAGACAGAGGACGGUUUGAACCGGUAUUCUUAUUCCAGAACCGCUCCAUCUCUUCUUUGGCCGUGGUUCCCAAAGGAACAGCAUUCAACAGAGGAUUGAGCAUCA
B5: 32561585_32561705_2007_CDS_ENSG00000100852_ENST00000539826|human|control|control (ssRNA)
RNA: GGGAGUUCUACAGUCCGACGAUCUAGUUCUUGGGCAAGGCCAUCCUUCCCUAAAAUAAAAAGGUUAACUUUAUCUAUAUUGGUACUAUCGUGAUAUAAUCUUAAGCGGCCAUGAUCCAACUGUAAAAGACUACUAGCAAGUAACAACAGAGGAUUGAGCAUCA
B6: chr3:139076767:139076768:-_ENSG00000184432_ENST00000507777|hu_mus|motif|central (ssRNA)
RNA: GGGAGUUCUACAGUCCGACGAUCACUUUAAUCAUCCAGAAUAUCUUCAUCCAGAUUAAUGUCUGUUGUGUCAAUAUCCUCGGAUUCCAAGUUAUCCAAAUCAACUUCUAGUUCUAGUAAACUCUUUUCUUCUUUGUGGGUAGUCAACAGAGGAUUGAGCAUCA
B7: chr15:100049815:100049816:+_ENSMUSG00000023026_ENSMUST00000100203|mus_mus|motif|central (ssRNA)
RNA: GGGAGUUCUACAGUCCGACGAUCAAUGAGUUAAUAGAACACUGUCCAGCCAGAUGUUAAAUUUAAAAAUGUAUAUCGGACCGGAUUUCAAAUAAAUAAAAAAACCUUUAUACAUAAUUACACAGUACUAUAGUUUGAAUUGGACAACAGAGGAUUGAGCAUCA
B8: chr1:58468927:58468928:-_ENSMUSG00000026034_ENSMUST00000148330|mus_mus|mus_mus_mus_hu_False|58_68 (ssRNA)
RNA: GGGAGUUCUACAGUCCGACGAUCAAUUACUGAAAAAGAUGUUCAUUACCUUAGCUAUGUACUUAAUUUAAUAAAGCAUCUAAAAAAAAUAAACAUGGCAAUAUAAAAAUGUUAAGAAUUUACAAAGCUGUACAAAAUAACUUACAACAGAGGAUUGAGCAUCA
B9: chr5:38529146:38529147:-_ENSMUSG00000029126_ENSMUST00000031009|mus_mus|FALSE|FALSE (ssRNA)
RNA: GGGAGUUCUACAGUCCGACGAUCAGAAAAGCUAAAGUAGCCCUGGCUUACCCAAAAUUACAUUUCACUUUGCCCACUGGCUAAUAAAACAAAACAAAACAAAACAAAAAACCCAAACUGCACCUGCAUUCAGGGCUGUACGUGCAACAGAGGAUUGAGCAUCA
B10: chr5:38529174:38529175:-_ENSMUSG00000029126_ENSMUST00000031009|mus_mus|FALSE|FALSE (ssRNA)
RNA: GGGAGUUCUACAGUCCGACGAUCGAAAAGCUAAAGUAGCCCUGGCUUACCCAAAAUUACAUUUCACUUUGCCCACUGGCUAAUAAAACAAAACAAAACAAAACAAAAAACCCAAACUGCACCUGCAUUCAGGGCUGUACGUGCCAACAGAGGAUUGAGCAUCA
B11: chr15:100049815:100049816:+_ENSMUSG00000023026_ENSMUST00000100203|mus_hu|motif|central (ssRNA)
RNA: GGGAGUUCUACAGUCCGACGAUCAAUGAGUUAAUAGAACACUGUCCAGCCAGAUGUUAAAUUUAAAAACGUAUAUCGGGUCGGACUUCAAAUAAAUAAAAAAACUUUAUACAUAAUUACACAGUACUGUAGUUUGAAUUUGACCAACAGAGGAUUGAGCAUCA
B12: chr1:58468927:58468928:-_ENSMUSG00000026034_ENSMUST00000148330|mus_mus|mus_mus_mus_hu_False|68_68 (ssRNA)
RNA: B8 RNA with U78C, U80C, A84C
B13: chr1:58468927:58468928:-_ENSMUSG00000026034_ENSMUST00000148330|mus_mus|mus_mus_mus_hu_False|18_68 (ssRNA)
RNA: B8 RNA with U78C, U80C, A84C, U118A, U119A, C122A, A123C, A124U, A125U, G126A
B14: chr15:100049815:100049816:+_ENSMUSG00000023026_ENSMUST00000100203|mus_hu|FALSE|FALSE (ssRNA)
RNA: B11 RNA with G77U, G78A, G82U, G83A
B15: chr1:58468927:58468928:-_ENSMUSG00000026034_ENSMUST00000148330|mus_mus|mus_mus_mus_hu_False|28_68 (ssRNA)
RNA: B8 RNA with U78C, U80C, A84C, U109G, G110C, U112A, A113U, G115C
B16: chr10:33190432:33190433:-_ENSG00000150093_ENST00000302278|hu_mus|hu_hu_hu_mus_True|28_68 (ssRNA)
RNA: GGGAGUUCUACAGUCCGACGAUCUACAUUUUCCAAACCUGCAUGUGAAUAAAACCCUGGCCACAGAGCCCUAAAGCUACCCUACUGUGACUAAGAUGCUGCUGCUGUUGCAUUCAGGUUGCAAAAUCCGCCUGAGUAGGAUUCCAACAGAGGAUUGAGCAUCA
B17: chr1:58468927:58468928:-_ENSMUSG00000026034_ENSMUST00000148330|mus_mus|mus_mus_mus_hu_False|1_68 (ssRNA)
RNA: B8 RNA with U78C, U80C, A84C, U137A, A138G, U142G
B18: 28740388_28740508_4059_3pUTR_ENSMUSG00000048271_ENSMUST00000114884|mouse|control|control (ssRNA)
RNA: GGGAGUUCUACAGUCCGACGAUCUUUGAGCUGGUAACAUUCUUUCCUGAAUCUAAAACUCUGUGACCAAUCACAUAGCAGGAUCACGAAGAACAAGGUCUACAUGCAUUAUAAGCACUCGGAAACAAAAGAACACGAGAACAGCAACAGAGGAUUGAGCAUCA
B19: chr7:149068622:149068623:-_ENSMUSG00000025139_ENSMUST00000001950|mus_hu|mus_mus_mus_hu_False|58_98 (ssRNA)
RNA: GGGAGUUCUACAGUCCGACGAUCGUGAGGCCUCUGAGUGAGGUUCCUGGUCUGUCCUGGGUUAGAGUUGUUAAUAUCACUAAGUGGACCAUCUAGAACGUUCCAGUCCCGCCUGACACCUUCAUUCCCAAUGGAGAAGAAAUCCAACAGAGGAUUGAGCAUCA
B20: chr14:21343309:21343310:-_ENSMUSG00000021816_ENSMUST00000161445|mus_hu|motif|central (ssRNA)
RNA: GGGAGUUCUACAGUCCGACGAUCAGGAUCGGACCAUAACAAGUCACACAUUGGUCCAAAUGCAGGUGGCUCUUUGAAUCGGUCGGAUCUCCUAAUAUCAUCCAGUGUGUGUAUUUCUGGUGAAAGUCCACCAUGAACACAAAGCAACAGAGGAUUGAGCAUCA
B21: chr1:78194255:78194256:-_ENSG00000077254_ENST00000357428|hu_mus|motif|central (ssRNA)
RNA: GGGAGUUCUACAGUCCGACGAUCAUUGCUGUCCUCAGGAAAGCCUUUGGAGCCACUCUCAUUUUCUGCUUUCUCGCUGCUGCGGCAAGACUCGCACGACUGAAAAUCCACAUCUGACUGGCUCUUCUCUUCCUCCACCGUCUCCAACAGAGGAUUGAGCAUCA
B22: chr7:128503047:128503048:+_ENSG00000128524_ENST00000249289|hu_mus|FALSE|FALSE (ssRNA)
RNA: GGGAGUUCUACAGUCCGACGAUCGGUGGUAUCCUUCUCCACUACCAGGAAAUUAGGGUGGCGGUUCUUGUUUAGCUCCCCUAUGCCGCCCAACAGGAAACCAGUCACCGUGUCCUCGUCUCCAAUCACCGCGAUUAGCUUACCCAACAGAGGAUUGAGCAUCA

target: T1, UNK ZnF1-3; assay: nsRBNS (natural sequence RNA bind-n-seq); RBNS binding buffer (assumed for nsRBNS): 25 mM Tris pH 7.5, 150 mM KCl, 3 mM MgCl2, 0.01% Triton X-100, 500 ug/ml BSA, 20 U/ml SUPERase-In, 4 C; UNK is unkempt and MSI1 is Musashi-1; names of the RNAs are library labels; protein concentration not given here; high values mean tight binding

Binder | binding signal [enrichment R]
B1 | 0.98
B2 | 0.872
B3 | 0.663
B4 | 1.08
B5 | 1.31
B6 | 0.449
B7 | 2.23
B8 | 3.76
B9 | 4.49
B10 | 1.5
B11 | 4.96
B12 | 1.87
B13 | 3.68
B14 | 1.95
B15 | 0.868
B16 | 1.01
B17 | 1.68
B18 | 1.22
B19 | 0.755
B20 | 0.921
B21 | 0.703
B22 | 0.494
